Experimental data from PubChem BioAssay (NCATS).
Inconclusive results are not listed. Activity calls are given as the source filed them. Calls follow the shape of the dose curve; as a rule, active = well fitted curve in the direction sought with a large enough effect; inconclusive = small, poorly fitted or top-dose-only effect, or another doubt; inactive = no such curve, though single readings can be large; an effect the other way counts as inactive or inconclusive.

Key:
[1] = Quantitative High-Throughput drug screen in 47 multiple myeloma cell lines against the NCATS MIPE library collection: FR4_PLB cell viability assay (AID 1918924; also: nearly all actives have a fitted effect of over 35% in size; also: potency is read from the fitted curve at half-maximal effect)
Method in brief: (§1)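 Myeloma cells (500 per well) were exposed to MIPE 4.0 compounds by pin transfer and incubated 48 hours at 37C, 5% CO2. Viability was read as ATP by CellTiter-Glo luminescence, normalised to DMSO (100%) and media-only (0%) wells.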

[2] = Quantitative High-Throughput drug screen in 47 multiple myeloma cell lines against the NCATS MIPE library collection: Delta47_JCRB cell viability assay (AID 1918925; also: nearly all actives have a fitted effect of over 45% in size; also: potency is read from the fitted curve at half-maximal effect)
Method in brief: (§2)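 Steps: seed 500 cells per well; pin-transfer MIPE 4.0 library; incubate 48 h at 37C, 5% CO2, humidified; add CellTiter-Glo, 5 min room temperature; read luminescence.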

[3] = Quantitative High-Throughput drug screen in 47 multiple myeloma cell lines against the NCATS MIPE library collection: AMO1_DSMZ cell viability assay (AID 1918927; also: nearly all actives have a fitted effect of over 30% in size; also: potency is read from the fitted curve at half-maximal effect)
Method in brief: as §2

[4] = Quantitative High-Throughput drug screen in 47 multiple myeloma cell lines against the NCATS MIPE library collection: ARP1_JJKsccF8 cell viability assay (AID 1918928; also: nearly all actives have a fitted effect of over 40% in size; also: potency is read from the fitted curve at half-maximal effect)
Method in brief: (§3)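 CellTiter-Glo luminescence after 48 h exposure gives viability, scaled between DMSO-only (100%) and media-only (0%) controls. Library compounds are pinned onto 500 myeloma cells per well, incubated at 37C with 5% CO2.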

[5] = Quantitative High-Throughput drug screen in 47 multiple myeloma cell lines against the NCATS MIPE library collection: Karpas620_DSMZ cell viability assay (AID 1918959); also: nearly all actives have a fitted effect of over 30% in size; also: potency is read from the fitted curve at half-maximal effect
Method in brief: as §1

[6] = Quantitative High-Throughput drug screen in 47 multiple myeloma cell lines against the NCATS MIPE library collection: KMM1_JCRB cell viability assay (AID 1918960); also: nearly all actives have a fitted effect of over 30% in size; also: potency is read from the fitted curve at half-maximal effect
Method in brief: as §3

[7] = Quantitative High-Throughput drug screen in 47 multiple myeloma cell lines against the NCATS MIPE library collection: KHM11_PLB cell viability assay (AID 1918962); also: nearly all actives have a fitted effect of over 35% in size; also: potency is read from the fitted curve at half-maximal effect
Method in brief: as §1

[8] = Quantitative High-Throughput drug screen in 47 multiple myeloma cell lines against the NCATS MIPE library collection: JIM3_ECACC cell viability assay (AID 1918963; also: nearly all actives have a fitted effect of over 35% in size; also: potency is read from the fitted curve at half-maximal effect)
Method in brief: as §1

[9] = Quantitative High-Throughput drug screen in 47 multiple myeloma cell lines against the NCATS MIPE library collection: INA6_PLB cell viability assay (AID 1918965; also: nearly all actives have a fitted effect of over 55% in size; also: potency is read from the fitted curve at half-maximal effect)
Method in brief: (§4)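 CellTiter-Glo ATP luminescence gave viability after 48 h compound treatment at 37C of 500 multiple myeloma cells per well. Normalisation used DMSO-only wells as 100% and media-only wells as 0% viability; primary qHTS of approved and investigational drugs.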

[10] = Quantitative High-Throughput drug screen in 47 multiple myeloma cell lines against the NCATS MIPE library collection: Karpas25_ECACC cell viability assay (AID 1918968; also: nearly all actives have a fitted effect of over 35% in size; also: potency is read from the fitted curve at half-maximal effect)
Method in brief: as §2

[11] = Quantitative High-Throughput drug screen in 47 multiple myeloma cell lines against the NCATS MIPE library collection: KMS27_JCRB cell viability assay (AID 1918970); conditions: KMS27 myeloma cells, CellTiter-Glo ATP viability, 48 h; viability (% of DMSO): at 45.8 µM (top of the series); also: nearly all actives have a fitted effect of over 30% in size; also: potency is read from the fitted curve at half-maximal effect
Method in brief: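 ATP-based viability (CellTiter-Glo luminescence) is measured in cells treated 48 h with approved and investigational drugs at 37 °C. Controls are DMSO-only wells for full viability and media-only wells for none.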

[12] = Quantitative High-Throughput drug screen in 47 multiple myeloma cell lines against the NCATS MIPE library collection: KMS12BM_JCRB cell viability assay (AID 1918971); also: nearly all actives have a fitted effect of over 35% in size; also: potency is read from the fitted curve at half-maximal effect
Method in brief: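 We plated 500 myeloma cells per well, pinned in MIPE 4.0 compounds, and incubated for 48 hours at 37C. ATP was then quantified with CellTiter-Glo, with DMSO and media-only wells defining 100% and 0%.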

[13] = Quantitative High-Throughput drug screen in 47 multiple myeloma cell lines against the NCATS MIPE library collection: JIM1_ECACC cell viability assay (AID 1918964; also: potency is read from the fitted curve at half-maximal effect)
Method in brief: as §2

[14] = Quantitative High-Throughput drug screen in 47 multiple myeloma cell lines against the NCATS MIPE library collection: H1112_PLB cell viability assay (AID 1918967; also: nearly all actives have a fitted effect of over 30% in size; also: potency is read from the fitted curve at half-maximal effect)
Method in brief: as §2

[15] = Quantitative High-Throughput drug screen in 47 multiple myeloma cell lines against the NCATS MIPE library collection: JJN3_DSMZ cell viability assay (AID 1918966; also: nearly all actives have a fitted effect of over 50% in size; also: potency is read from the fitted curve at half-maximal effect)
Method in brief: as §2

[16] = Quantitative High-Throughput drug screen in 47 multiple myeloma cell lines against the NCATS MIPE library collection: Karpas417_ECACC cell viability assay (AID 1918961); conditions: Karpas417 myeloma viability, CellTiter-Glo ATP luminescence, 48 h; viability (% of DMSO): at 45.8 µM (top of the series); also: potency is read from the fitted curve at half-maximal effect
Method in brief: as §4

[17] = Quantitative High-Throughput drug screen in 47 multiple myeloma cell lines against the NCATS MIPE library collection: ARD_JJKsccE7 cell viability assay (AID 1918929; also: potency is read from the fitted curve at half-maximal effect)
Method in brief: as §2

[18] = Quantitative High-Throughput drug screen in 47 multiple myeloma cell lines against the NCATS MIPE library collection: EJM_DSMZ cell viability assay (AID 1918926; also: nearly all actives have a fitted effect of over 30% in size)
Method in brief: as §2

Compound	Potency [1]	Potency [2]	Potency [3]	Potency [4]	Potency [5]	Potency [6]	Potency [7]	Potency [8]	Potency [9]	Potency [10]	Potency [11]	Potency [12]	Potency [13]	Potency [14]	Potency [15]	Potency [16]	Potency [17]	Potency [18]
CCCCC[C@H](O)C=C[C@H]1[C@H](O)CC(=O)[C@H]1CC=CCCCC(=O)O	inactive	inactive	inactive	inactive	inactive	inactive	5.9 µM (active)	20.9 µM (active)	18.7 µM (active)	20.9 µM (active)	inactive	20.9 µM (active)						
CCCCCCCCCCCCCCCC(=O)O[C@H]1[C@@H](O)[C@@H](O)[C@@H]([C@H](NC(=O)[C@@H]2C[C@@H](CCC)CN2C)[C@H](C)Cl)O[C@@H]1SC	inactive	inactive	inactive	inactive		8.33 µM (active)		inactive			7.43 µM (active)	4.69 µM (active)	inactive	18.7 µM (active)				
CCOC(=O)[C@@H](N)CCC(=O)N[C@@H](CSCc1ccccc1)C(=O)N[C@@H](C(=O)OCC)c1ccccc1	inactive	26.4 µM (active)		inactive	14.8 µM (active)				18.7 µM (active)	23.5 µM (active)	23.5 µM (active)				26.4 µM (active)			
COC1CCC(C(=O)c2ccc3nc4c(cc3c2)CCCO4)CC1 (stereo not drawn)	26.4 µM (active)	16.6 µM (active)	18.7 µM (active)	23.5 µM (active)			9.35 µM (active)	14.8 µM (active)	13.2 µM (active)	18.7 µM (active)	18.7 µM (active)	20.9 µM (active)						
CN(C)CCOc1ccc(-c2nc(-c3ccc4c(c3)CCC4=NO)c(-c3ccncc3)[nH]2)cc1	18.7 µM (active)	14.8 µM (active)	18.7 µM (active)	16.6 µM (active)	11.8 µM (active)	14.8 µM (active)		23.5 µM (active)		14.8 µM (active)	6.62 µM (active)	20.9 µM (active)	18.7 µM (active)	23.5 µM (active)	16.6 µM (active)	9.35 µM (active)		
O=c1[nH]c(=O)n([C@H]2C[C@@H](O)[C@@H](CO)O2)cc1I	inactive	inactive		inactive	inactive					inactive	inactive	inactive	inactive	inactive	inactive	inactive	3.32 µM (active)	
O=C(Nc1ccccc1)Nc1ccc(-c2ccc(C(=O)[C@H]3CCC[C@H]3C(=O)O)cc2)cc1	inactive	inactive		inactive	13.2 µM (active)	7.43 µM (active)	inactive	inactive	inactive	inactive	0.372 µM (active)			inactive	3.72 µM (active)			
CNC1CCC(N(Cc2cccc(-c3ccncc3)c2)C(=O)c2sc3ccccc3c2Cl)CC1 (stereo not drawn)	20.9 µM (active)	7.43 µM (active)	18.7 µM (active)		16.6 µM (active)	18.7 µM (active)	8.33 µM (active)	10.5 µM (active)	7.43 µM (active)	9.35 µM (active)	18.7 µM (active)	18.7 µM (active)	14.8 µM (active)	14.8 µM (active)				
O=C1NC(=O)C(=Cc2ccc(-c3ccc(F)cc3O)o2)S1	inactive	0.418 µM (active)	3.32 µM (active)		inactive			inactive	7.43 µM (active)		2.09 µM (active)	37.2 µM (active)		20.9 µM (active)				
COc1ccc2nc3cc(Cl)ccc3c(Nc3cc(CN4CCCC4)c(O)c(CN4CCCC4)c3)c2n1	23.5 µM (active)	16.6 µM (active)		29.6 µM (active)			20.9 µM (active)		7.43 µM (active)	14.8 µM (active)		11.8 µM (active)		18.7 µM (active)				
N#CC(=C1Nc2ccccc2S1)c1ccnc(OCc2ccc(CN3CCOCC3)cc2)n1	23.5 µM (active)	7.43 µM (active)	0.0332 µM (active)	23.5 µM (active)	0.0264 µM (active)	0.0743 µM (active)		5.26 µM (active)	5.26 µM (active)	0.235 µM (active)	0.0264 µM (active)	26.4 µM (active)			2.09 µM (active)	0.0059 µM (active)	0.105 µM (active)	
NC(=O)c1ncn([C@@H]2O[C@H](CO)[C@@H](O)[C@@H]2O)n1	inactive	inactive			inactive		inactive	inactive	inactive	inactive	inactive		inactive	inactive			inactive	
OC[C@H]1O[C@@H](OCCc2ccc(O)cc2)[C@H](O)[C@@H](O)[C@H]1O	inactive		inactive		inactive	inactive	inactive	inactive			inactive	inactive	inactive					inactive
O=c1cc(-c2ccc(O)c(O)c2)oc2cc(O)cc(O)c12	inactive		inactive	inactive	inactive	inactive		inactive	26.4 µM (active)		6.62 µM (active)	inactive						inactive
CCNC(=O)Nc1ccc(Oc2ncnc(N)c2C=NOC)cc1Cl	3.72 µM (active)		2.96 µM (active)	20.9 µM (active)	4.69 µM (active)	4.69 µM (active)		9.35 µM (active)				14.8 µM (active)	2.64 µM (active)	inactive			5.9 µM (active)	
